About 1,100 (1.7%) of roughly 63,000 compounds were called active. This excerpt belongs to a sample that is enriched for actives. Measured potencies and affinities stand elsewhere. Values without a mark were called inactive.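 How the source made its calls: active means compounds whose percent cytotoxicity in the single-dose primary screen, scaled between solvent and toxic-drug controls, exceeds 50; inactive means the rest.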

This assay in a line: cytotoxicity in KRAS-transformed pancreatic duct cells, primary screen, cell-based, fluorescence, HTS (AID 431).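 Further: 0% = DMSO solvent wells and 100% = doxorubicin-treated wells.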 The following applies: HPDE-C7K KRASV12 cells, Alamar Blue viability, 48 h; at 10 µM; hits give high values. On the technique in general: The colour change of resazurin is a common sign of viable cells or microbes.
In the case of `CCN(Cc1ccccc1)Cc1c(F)cccc1F`, the cytotoxicity is -14.3%.
For `CCOc1ccc(C(=O)N2CCN=C2SC)cc1OCC` the value was -3.5%; for `CCC1CCCCN1C(=O)CSc1nc(N)c(NC(=O)c2ccco2)c(=O)[nH]1` (configuration not stated), -21.6%; for `COCCN(CCOC)S(=O)(=O)c1ccc(C(=O)Nc2nnc(C)o2)cc1`, -7.3%.
With `CCOC(=O)Cn1c(=O)oc2cc(S(=O)(=O)Nc3cc(Cl)ccc3OC)ccc21`, the cytotoxicity is 0.7%.
On to `Cc1csc(NC(=O)C2CCN(C(=O)CSc3nnc(C)n3Cc3ccccc3)CC2)n1`, for which the cytotoxicity is -14%.
With `CCOC(=O)C1CCN(C(=O)c2ccc(Cl)c(Cl)c2)CC1`, the cytotoxicity was -6.5%.
For `COc1ccc(-c2noc(COc3ccc4ccccc4c3Br)n2)cc1OC`, the cytotoxicity is 58% (active).
In the case of `COc1cccc(-c2nc(N3CCCCC3)c3ccccc3n2)c1O`, the cytotoxicity was -18.8%.
The figure for `Oc1ccc(Nc2nc(-c3ccc(O)cc3)cs2)cc1` is 84.1% (active).
The figure for `CC1(C)CC(=O)C(C=Nc2ccc3[nH]ncc3c2)=C(O)C1` is 14.8%; for `CCc1nnc(NC(=O)OCc2ccccc2)s1` it is -11.2%.
On to `Cc1ccc2nc(NCc3ccco3)c(C=NCc3ccco3)c(=O)n2c1`, for which the cytotoxicity is -7.1%.
Regarding `O=C(Nc1ccc(N2CCN(C(=O)c3ccccc3)CC2)c(Cl)c1)c1ccco1`, the cytotoxicity is -11%.
Take `Cc1ccccc1Cn1cc(NC(=O)c2cc3nc(-c4ccco4)cc(C(F)(F)F)n3n2)cn1`: the cytotoxicity was 30.9%.
For `Cn1c(CCCCCN)nc2ccccc21`, the cytotoxicity was -27.2%.
As to `C=C(C)COc1ccc(-c2nc(N)ncc2Oc2ccc(OC)cc2)c(O)c1`, the cytotoxicity is -0.9%.
As for `CN1CCN(CCC(=O)N2c3ccccc3Sc3ccc(Cl)cc32)CC1`, the cytotoxicity is 35.1%.
The figure for `CN1C(=O)c2ccccc2N(C)C1c1ccc2c(c1)OCO2` (configuration not stated) is 6.7%; for `Cn1c(-c2ccc3c(c2)OCO3)cnc1NCc1cccc(Cl)c1` it is 63.6% (active).
With `O=S(=O)(c1cccc2cccnc12)n1cnc2ccccc21`, the cytotoxicity was 6.3%.
Regarding `CCCCn1cnc2sc3c(c2c1=N)CCCC3`, the cytotoxicity was -7.6%.
Turning to `O=C(CN1CCN(C(=O)c2ccccc2F)CC1)Nc1ccc(Br)cc1`, the cytotoxicity was -5.9%.
For the compound `O=C1NC2(CCCCC2)N=C1c1ccccc1`, the cytotoxicity was 0.3%.
Take `Cc1cc(NC(=O)NC(=O)c2cccc(OC(F)(F)C(F)F)c2)n[nH]1`: the cytotoxicity is -3.6%.
With `CSc1nc(-c2ccco2)cc(-c2ccccc2)c1C#N`, the cytotoxicity was 45%.
In the case of `O=C(O)CCC(=O)c1ccc2c(c1)OCCO2`, the cytotoxicity is 1.9%.
Take `COc1cccc(C2C=C(c3ccc(Br)s3)Nc3ncnn32)c1OC` (configuration not stated): the cytotoxicity is -7.6%.
The figure for `O=C(O)C1C2CCC(C2)C1C(=O)NCCCn1ccnc1` (configuration not stated) is -7.9%.
Regarding `Nc1nncn1C(=O)CCc1ccccc1`, the cytotoxicity is 4%.
As for `C=CCn1c(SCC(=O)Nc2c(C)cccc2C)nnc1-c1cnccn1`, the cytotoxicity is -10%.
Consider `CCOC(=O)c1cnc(SCC(=O)Nc2sc(C)c(C)c2C#N)nc1N`, for which the cytotoxicity is -2.2%.
For `Cc1ccc2c(C)nc(Nc3nc(CSc4nnnn4-c4ccccc4)cc(=O)[nH]3)nc2c1` the value was 54.8% (active); for `CCn1c(=O)cc(OCC(=O)Nc2cc(C)ccn2)c2ccccc21`, -3.3%.
In the case of `COc1cc(C2C3=C(Nc4ncnn42)c2ccccc2CC3)cc(OC)c1OC` (configuration not stated), the cytotoxicity is 62.6% (active).
As for `O=C(NCCc1c[nH]c2ccccc12)c1ccc(S(=O)(=O)NCc2ccco2)cc1`, the cytotoxicity was 51.2% (active).
For `C=CCn1c(NC(=O)c2ccccc2)c(C#N)c2nc3ccccc3nc21` the value was 65.2% (active).
For the compound `COc1ccc(-c2csc(N3CCOCC3)n2)cc1OC`, the cytotoxicity was 2.9%.
For the compound `CCOC(=O)C1CCCN(c2nc3ccccc3nc2C(C#N)C(=O)OC(C)C)C1` (configuration not stated), the cytotoxicity was -4.8%.
For `CC(C)NC(=O)c1ccccc1-c1nc(-c2ccccc2Cl)no1`, the cytotoxicity is 6%.
The figure for `COc1cc(C2C3C(=O)N(c4ccccc4)C(=O)C3ON2c2ccccc2)ccc1O` (configuration not stated) is 3.7%; for `O=C(O)Cc1nc2nc3c(c(=O)n2[nH]1)CCCC3` it is 2%.
For `Cc1ccc(C)c(S(=O)(=O)NCc2cccnc2)c1` the value was 52% (active); for `Cc1csc(NC(=O)c2sc3nc(-c4cccs4)ccc3c2N)n1`, 72.2% (active); for `Cc1cc(NCCCN2CCOCC2)n2ncc(-c3ccc(Cl)cc3)c2n1`, 23.7%.
`COc1cc(C(=O)Nc2nc3ccccc3[nH]2)cc(OC)c1OC`: the cytotoxicity was -19.5%.
For the compound `CON(C)c1nc(Oc2ccc(=O)[nH]n2)nc(N(C)C)n1`, the cytotoxicity was -15.6%.
Consider `CC(=Nc1ccccc1)Nc1ccccc1`, for which the cytotoxicity is -3.8%.
On to `CCOC(=O)Cn1c(=O)n(Cc2ccco2)c(=O)c2ccc(C(=O)NCCc3ccccc3)cc21`, for which the cytotoxicity is 7.3%.
As to `COc1ccc(C2=CC(c3ccc(C)cc3)n3nnnc3N2)cc1` (configuration not stated), the cytotoxicity was -4.4%.
Take `CCOc1ccc(-c2nc(N)ncc2-c2ccccc2)c(O)c1`: the cytotoxicity is 8.3%.
Regarding `O=C1c2ccncc2C(=O)N1C1CCCCC1`, the cytotoxicity was 2.8%.
In the case of `C=CCn1c(N)c(-c2nc3ccccc3n2C)sc1=S`, the cytotoxicity was 50.1% (active).
As for `O=C(Nc1ccc(N2CCN(Cc3ccccc3Cl)CC2)cc1)c1cccnc1`, the cytotoxicity is 16.7%.
For the compound `COCCCNc1nc2c(c(=O)[nH]c(=O)n2C)n1CCCc1ccccc1`, the cytotoxicity is -3.8%.
Regarding `COCc1cc(=O)[nH]c(Nc2nc3ccccc3o2)n1`, the cytotoxicity was 28.8%.
In the case of `COCCOC(=O)c1[nH]c2c(c1C)C(=O)CC(c1ccc(N(C)C)cc1)C2` (configuration not stated), the cytotoxicity is -10.1%.
Regarding `Cc1n[nH]c(C)c1S(=O)(=O)N1CCCC(C(=O)NC2CCCCC2)C1` (configuration not stated), the cytotoxicity is -3.4%.
Regarding `O=C1c2ccccc2C(=O)N1CCc1nc(-c2cccnc2)no1`, the cytotoxicity is -7.3%.
In the case of `COc1ccc(OC)c(Nc2nc(-c3sc(C)nc3C)cs2)c1`, the cytotoxicity is 26.2%.
Turning to `CCc1ccc(-n2c(SCC(=O)Nc3cc(C)[nH]n3)nc3[nH]ncc3c2=O)cc1`, the cytotoxicity was -4.9%.
`CC1(N2CCOCC2)CC2(O)C(=[N+]1[O-])CCc1c2no[n+]1[O-]` (configuration not stated): the cytotoxicity was 58.3% (active).
As to `Cc1nnc2n1N=CC=C(c1ccccc1)S2`, the cytotoxicity is 62% (active).
For the compound `CCOC(=O)c1c(-c2ccsc2)csc1N`, the cytotoxicity was -5.8%.
For `CN(Cc1ccccc1)C(=O)C1CCN(Cc2ccc(F)cc2)CC1` the value was 8.6%; for `Cc1ccc(S(=O)(=O)Nc2cccc(-c3cn4ccsc4n3)c2)cc1`, 64% (active).
Take `CC(C)(C)c1ccc(C(=O)CCCSC2=C(C#N)C(c3ccco3)C3=C(CCCC3=O)N2)cc1` (configuration not stated): the cytotoxicity was 18.5%.
For `O=C(CCS(=O)(=O)c1cccc2nsnc12)NCc1ccccc1` the value was -10.5%; for `Cc1nc(-c2ccc3c(c2)OCO3)cs1`, -26.4%; for `CN1CCN(S(=O)(=O)c2ccc(NC(=O)c3cccc(S(=O)(=O)N4CCCC4)c3)cc2)CC1`, -54.2%.
In the case of `CC1=C(C(=O)OC(C)C)C(c2cccs2)N2C(=O)CCSC2=N1` (configuration not stated), the cytotoxicity was 10.1%.
For the compound `Cc1ccccc1Cn1ccc(NC(=O)c2cnn3c(C(F)(F)F)cc(-c4ccco4)nc23)n1`, the cytotoxicity was 42.2%.
As to `COc1cccc(C2/C(=C(/O)c3cnn(-c4ccccc4)c3C)C(=O)C(=O)N2CCN(C)C)c1OC` (configuration not stated), the cytotoxicity is 11.3%.
With `Cc1ccc(NC(=O)CCNS(=O)(=O)c2ccc3c(c2)oc(=O)n3C)cc1`, the cytotoxicity was -10.2%.
Take `CCN1C(=O)c2cccc3c(S(=O)(=O)Nc4ccccc4OC)ccc1c23`: the cytotoxicity is 15.9%.
The figure for `c1ccc(-n2nnnc2SCCCSc2nc3ccccc3s2)cc1` is 2%.
For `O=C(Nc1nccs1)Oc1ccccc1`, the cytotoxicity is 0.7%.
With `CC(=O)Nc1ccc(S(=O)(=O)N2CCN(c3cc(C)nc4ccccc34)CC2)cc1`, the cytotoxicity was -3.8%.
For the compound `Cn1nnnc1SCC(=O)N1CCc2ccccc2C1`, the cytotoxicity was -12.2%.
As for `CCOc1ccc(N2CC(=O)SC2=S)cc1`, the cytotoxicity was -11.8%.
Turning to `Cc1cccc(OCC(=O)OCC(=O)c2c(N)n(C)c(=O)n(C)c2=O)c1`, the cytotoxicity was 3%.
Turning to `Oc1ccccc1Nc1nc(NCC2CCCO2)c2ccccc2n1` (configuration not stated), the cytotoxicity was 12.1%.
With `Cc1cc(C)nc(Nc2n[nH]c(COc3ccc(Cl)cc3)n2)n1`, the cytotoxicity was 1.1%.
For `CC(=O)C1=C(O)C(=O)N(CCN2CCOCC2)C1c1ccc(N(C)C)cc1` (configuration not stated), the cytotoxicity was -11.6%.
`Cc1cc(NC(=O)c2cc(-c3cccnc3)nc3c(C)c(C)ccc23)no1`: the cytotoxicity was 8.8%.
As to `CCC(NC(=O)Nc1nccs1)(C(F)(F)F)C(F)(F)F`, the cytotoxicity is -11.8%.
For `Cc1ccc2nc(Nc3nc(C)cc(C(F)(F)F)n3)nc(C)c2c1` the value was -18.7%; for `COc1ccc(OC)c2[nH]c(=O)c(CCNC(=O)CC(C)C)cc12`, -6.6%.
In the case of `N#CC(C(=O)OC1CCCCC1)c1nc2ccccc2nc1N1CCCCC1` (configuration not stated), the cytotoxicity is 5.4%.
Regarding `COc1ccccc1N1CCN(C(=O)c2nn(-c3ccccc3OC)c(=O)c3ccccc23)CC1`, the cytotoxicity was 4.9%.
The figure for `CCCc1nc(N2CCOCC2)c(C#N)c2c1CCCC2` is -0.6%.
For the compound `COc1cccc(NC(=O)Cn2nnc(-c3ccccc3N)n2)c1`, the cytotoxicity was 6.3%.
Regarding `CCC(c1nnnn1Cc1ccco1)N(CCc1ccccc1)Cc1cc2ccc(OC)cc2[nH]c1=O` (configuration not stated), the cytotoxicity was 50.4% (active).
`Cc1ccc(C2CC(=O)NC(SCC(=O)OCc3ccccc3)=C2C#N)o1` (configuration not stated): the cytotoxicity is 55.7% (active).
For the compound `Nc1c(S(=O)(=O)c2cccs2)c2nc3ccccc3nc2n1/N=C/c1cccc(O)c1`, the cytotoxicity was 65.7% (active).
Regarding `COc1ccc(-n2ncc3c(N4CCN(c5cc(C)ccc5C)CC4)ncnc32)cc1`, the cytotoxicity is 15.6%.
The figure for `O=C(CCCSc1nc2ccccc2s1)NCc1ccco1` is 5.8%.

Source of the values: PubChem BioAssay AID431 (Sanford-Burnham Center for Chemical Genomics, 2006).
